Screening results (PubChem)
In the library only some 4.3% were active in any assay of this set; here they are far more common.
Wnt act: Wnt/beta-catenin pathway activators, primary screen, cell-based, plate reader, single point | Wnt/beta-catenin reporter cell assay, activator | activation, % at 9.35 µM | 300,000 compounds, 1.2% hits | AID 743398, 2014; in the data active means activation above about 30%, passing the limit was not always enough;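 further: 0% = neutral control wells and 100% = positive control wells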
esBAF inh: Bmi1 luciferase reporter increase in mESCs, primary screen, esBAF inhibitor project, mouse ES cells, Bmi1 luciferase knock-in, single point; 24 h; 100% = twice the neutral-well signal; reporter increase, % at 12.5 µM; 350,000 compounds, 2% hits; in the data active means activation above about 40%;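 further: 0% = median of the plate's neutral control wells and 100% = double that signal; a rise in the Bmi1 reporter signal indicates esBAF inhibition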
MITF act: activators of MITF-driven TRPM1 promoter reporter, primary screen, cell-based, SK-MEL-5, luciferase, single point | SK-MEL-5 TRPM1-promoter luciferase, 24 h; % of positive control, neutral wells = 0 | activation, % at 12.5 µM | 300,000 compounds, 0.75% hits | AID 588334, 2011;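 active means mean activation of at least 80% with every replicate also reaching 80%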;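 further: 0% = neutral control wells and 100% = parthenolide positive control wells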
AF4-AF9 inh: inhibitors of AF4 peptide binding to AF9, primary screen, biochemical, AlphaScreen, biotin-AF4 peptide, FLAG-AF9, single point | inhibition, % at 10 µM | 350,000 compounds, 0.47% hits | AID 651704, 2012;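 active means every replicate reaching a set inhibition limit, whatever the replicate mean, cut at about 25% in these data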;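 further: 0% = plate neutral control median and 100% = total signal loss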
Target sequence (P42568 whole entry, looked up): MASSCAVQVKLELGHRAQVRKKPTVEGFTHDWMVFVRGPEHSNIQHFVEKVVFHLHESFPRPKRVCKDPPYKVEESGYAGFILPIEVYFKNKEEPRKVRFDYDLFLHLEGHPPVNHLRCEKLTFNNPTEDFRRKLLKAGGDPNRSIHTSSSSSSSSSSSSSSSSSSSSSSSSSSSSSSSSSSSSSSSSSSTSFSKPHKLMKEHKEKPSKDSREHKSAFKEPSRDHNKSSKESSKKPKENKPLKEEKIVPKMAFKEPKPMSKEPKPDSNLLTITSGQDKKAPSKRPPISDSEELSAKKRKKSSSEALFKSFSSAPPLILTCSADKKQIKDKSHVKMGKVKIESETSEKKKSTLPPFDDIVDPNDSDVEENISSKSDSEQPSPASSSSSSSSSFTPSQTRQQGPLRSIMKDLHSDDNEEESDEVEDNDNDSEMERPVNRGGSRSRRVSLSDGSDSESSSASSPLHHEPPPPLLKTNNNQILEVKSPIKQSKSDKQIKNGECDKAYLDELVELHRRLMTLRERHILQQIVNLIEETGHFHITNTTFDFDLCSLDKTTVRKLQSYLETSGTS
FGF22 binding-1: binders of human FGF22 protein, primary screen, FGF22 synaptogenesis inhibitor project, biophysical, thermal shift, single point. 340,000 compounds, 1.5% hits. activity (Tm shift, normalised), % at 9.99 µM. recombinant FGF22 thermal shift, SYPRO orange fluorescence; percent of sucrose octasulfate shift, DMSO zero;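 active means mean Tm shift, scaled 0 neutral to 100 positive control, at about 1.3% or above, every replicate too, limit read from the data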
SMARCA2 activ: SMARCA2 (BRM) function activators, primary screen, cell-based, luminescence, high throughput. MG213 cells, MMTV-luciferase reporter, dexamethasone, overnight. activation, % at 9.1 µM. 370,000 compounds, 1% hits; in the data active means activation above about 7.8%;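 further: 0% = vehicle wells and 100% = reference activator wells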
FGF22 binding-2: binders of human FGF22 protein, dose response, FGF22 synaptogenesis inhibitor project, biophysical, thermal shift, cherry-pick retest. thermal shift activity, °C (ΔTm) at 38 µM. AID 720646, 2013. shares compounds with FGF22 binding-1. 1,000 compounds, 2% hits. recombinant FGF22 thermal shift, SYPRO orange fluorescence;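 active means fitted rise in melting shift crosses a set limit at or below the top valid dose tested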
TSA no protein: compound-only thermal shift signal without protein, dose response, artefact control for FGF22 binder project, biochemical, cherry-picked samples, RT-PCR instrument; AC50, µM (series often up to 38 µM); shares compounds with FGF22 binding-1; 1,000 compounds, 2% hits; compound-only SYPRO orange thermal shift counter-screen, no protein;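 active means rising signal whose fitted curve reaches the 0.54 level within the top valid dose, showing a melting point, actives reach about 13 µM in these data; inactive means the rest, including activity in the opposite direction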; further: value is where the raw curve crosses a fixed level and not half-maximal
* = called active by the depositor; i = inactive; ? = inconclusive; · = no result given; [ ] = another dose, or the depositor's remark.

SMILES | Wnt act | esBAF inh | MITF act | AF4-AF9 inh | FGF22 binding-1 | SMARCA2 activ | FGF22 binding-2 | TSA no protein
CCC(=O)Nc1ccc2c(c1)C(=O)N(C)C[C@@H](OC)[C@H](C)CN(C(=O)c1ccccc1F)[C@@H](C)CO2 | · | -2.1 | · | -2.8 | 0.2 | · | · | ·
C[C@@H]1CN([C@H](C)CO)C(=O)c2cc(C#CCc3ccccc3)cnc2O[C@@H]1CN(C)Cc1ccccc1 | · | · | · | ? | -0.1 | · | · | ·
O=C(NCc1ccccc1C(F)(F)F)c1cccc2c1C(=O)c1ccc(N3CCOCC3)cc1S2(=O)=O | -9.8 | 8.6 | -3.5 | -3.3 | -0.1 | -0.7 | · | ·
O=C(C[C@@H]1CC[C@H]2[C@@H](COC[C@@H](O)CN2Cc2cc(F)ccc2F)O1)NCc1ccc(F)cc1 | · | -3.9 | · | -0.1 | 2.4* | · | -0.061[42 µM] | i
CC(C)NC(=O)Nc1ccc2c(c1)C(=O)N([C@H](C)CO)C[C@H](C)[C@@H](CN(C)C(=O)NC(C)C)O2 | -0.4 | 1.3 | 5.4 | -4.6 | 1.6* | 0.5 | 0.135 | i
Cc1cccc2nc(CSc3ccccc3N)cn12 | · | 38.1 | 41.7 | · | · | 6.0 | · | ·
CN1CCN(C(=O)C[C@@H]2CC[C@H]3[C@@H](COC[C@H](O)CN3Cc3ccc4c(c3)OCO4)O2)CC1 | · | -1.1 | · | -1.1 | -0.1 | · | · | ·
C[C@H](CO)N1C[C@H](C)[C@H](CN(C)CC2CCCCC2)Oc2c(NC(=O)Nc3ccc4c(c3)OCO4)cccc2C1=O | · | -3.1 | · | 10.1 | 1.4* | · | 0.108 | i
CCCNC(=O)N1CC(=O)N2[C@H](C1)[C@@H](c1ccc(-c3cccc(C)c3)cc1)[C@@H]2CO | · | · | · | -10.8 | 6.9* | · | 0.222 | i
COc1ccc(/C=C2\CCC(C3CCCC3)C2=O)c(OC)c1OC (stereo not drawn) | 12.9 | 31.5 | · | 1.0 | -0.1 | -2.8 | · | ·
O=C(C[C@H]1CC[C@@H]2[C@H](COC[C@@H](O)CN2Cc2nccs2)O1)NCc1ccccc1F | · | -0.7 | · | 0.0 | 6.6* | · | 0.048[42 µM] | i
COc1cccc(NC(=O)CN(C)C(=O)c2ccc(NC3CC3)c([N+](=O)[O-])c2)c1 | -0.6 | -2.5 | -7.0 | 3.5 | 2.6* | -4.2 | 0.124 | i
Cc1nc2cc(C(=O)NCc3ccc4c(c3)OCO4)ccc2n1-c1ccc(Br)cc1 | 0.1 | · | 7.9 | 0.4 | 1.6* | -5.0 | -0.051 | i
Cc1ccc(S(=O)(=O)N(C)C[C@@H]2Oc3c(NS(=O)(=O)c4cccs4)cccc3C(=O)N([C@@H](C)CO)C[C@@H]2C)cc1 | · | 4.5 | · | 1.1 | -0.5 | · | · | ·
CCOc1ccc(-c2cc(C(=O)N/N=C/c3cccnc3)c3ccccc3n2)cc1 | 16.0 | 16.1 | 18.2 | 0.9 | 2.5* | 3.9 | -0.117 | i
O=C(C[C@@H]1CC[C@@H]2[C@H](COC[C@H](O)CN2Cc2ccccc2F)O1)NCc1ccccc1F | · | 26.6 | · | 0.8 | -0.1 | · | · | ·
COc1ccc(N2CCN(CCNS(=O)(=O)c3ccc(Br)s3)CC2)cc1 | · | · | · | · | · | -1.7 | · | ·
COc1ccc2c3c(n(C)c2c1)[C@@H](CO)N(C(=O)c1cnccn1)CC31CN(C(=O)c2cnccn2)C1 | · | · | · | -1.4 | -0.2 | · | · | ·
CC(=O)Nc1sc2c(c1C#N)CCCC2 | 1.1 | 5.1 | · | · | · | -1.6 | · | ·
